This is an account of results in the supplement of paper PMC10600219.

Whole data set: some 2,800 compounds, median “cell viability relative to vehicle” near 1.1, cut for the lowest 2% near 0.19. This excerpt belongs to a sample that is enriched for the lowest values.

In this assay the test system is NCI-H2228 parental. As to the kind of experiment: cell viability relative to vehicle (fraction of vehicle); NCI-H2228 is an ALK-positive lung cancer line and DTP means drug-tolerant persister; higher = less growth inhibition. Particulars: 100 nM; treatment time 6 days. The method, boiled down: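 Parental NCI-H2228 cells and drug-tolerant persister cells (made with 1000 nM of a targeted drug for 13 days) were seeded in 384-well plates. The next day, the 3114-agent TargetMol anti-cancer compound library was added at 100 nM, with DMSO as vehicle. After 6 days, ATP was read with the CellTiter-Glo 3D Cell Viability Assay. Each value is cell viability relative to vehicle-treated cells.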
With `Cc1ccccc1C(C(=O)NC1CCCCC1)N(C(=O)Cn1cnc2ccccc21)c1cccc(F)c1` (stereo not given), the cell viability stood at 1.19. Next, `CN1CCN(c2ccc(OC(F)(F)F)c(Nc3ncc4c(n3)-c3c(c(C(N)=O)nn3CCO)CC4)c2)CC1`: 0.168.

For `CCC(=O)Nc1cccc(Oc2nc(Nc3ccc(N4CCN(C)CC4)cc3OC)ncc2Cl)c1`, the cell viability was 1.22.

Regarding `C=CC(=O)Nc1cccc(Oc2nc(Nc3ccc(N4CCN(C)CC4)cc3OC)ncc2Cl)c1`, the cell viability is 1.19.

With `CCCCc1nc2ccc(NC(=O)NC3CCCCC3)cc2n1Cc1ccc(-c2ccccc2C(=O)O)cc1`, the cell viability came out at 1.08. `Cc1cc2cc(Oc3ccnc(Nc4cccc(CS(=O)(=O)NCCN(C)C)c4)n3)ccc2[nH]1` [Sulfatinib]: the cell viability was found to be 1.03. Regarding `CN(Cc1cnc2nc(N)nc(N)c2n1)c1ccc(C(=O)N[C@@H](CCC(=O)O)C(=O)O)cc1` [Methotrexate], the cell viability worked out at 0.375. As to `Nc1nc(=O)c2c([nH]1)NCC(CNc1ccc(C(=O)N[C@@H](CCC(=O)O)C(=O)O)cc1)N2C=O` (stereo not given in full) [Calcium folinate], the cell viability is 1.08. Turning to `Cc1nc(=O)c2cc(CN(C)c3ccc(C(=O)N[C@@H](CCC(=O)O)C(=O)O)s3)ccc2[nH]1` [Raltitrexed], the cell viability was 0.151. Next, `COc1cc(/C=C/CO)cc(OC)c1O[C@@H]1O[C@H](CO)[C@@H](O)[C@H](O)[C@H]1O` [eleutheroside-b]: 1.13; `CCCCNNC(=O)c1ccc(-c2cccc(F)c2F)cc1`: 1.03; `COc1cc(/C=C/C(=O)NCCn2c(C(F)(F)F)cc3ccccc32)cc(OC)c1OC`: 1.05.

As to `COc1cc(CCC(=O)CC(=O)CCc2ccc(O)c(OC)c2)ccc1O` [Tetrahydro Curcumin], the cell viability was 1.03.

As for `CS(=O)(=O)Nc1cc(-c2ccc3ncnc(Nc4ccc(F)c(Cl)c4)c3c2)cnc1Cl`, the cell viability was 1.08. Next, `CCCS(=O)(=O)Nc1ccc(F)c(C(=O)c2c[nH]c3ncc(-c4ccc(Cl)cc4)cc23)c1F` [Vemurafenib]: 1.2. Regarding `COc1ncc(-c2ccc3nccc(-c4ccnnc4)c3c2)cc1NS(=O)(=O)c1ccc(F)cc1F` [Omipalisib], the cell viability stood at 0.148.

With `CO[C@@H](C)Cn1c(=O)n(C)c2cnc3ccc(-c4cncc(C(C)(C)O)c4)cc3c21`, the cell viability amounted to 0.412.

As to `O=C(O)c1c[nH]c2cc(Cl)c(-c3ccc(C4(O)CCC4)cc3)cc12`, the cell viability was determined as 1.09. As for `C/C=C1\NC(=O)[C@H]2CSSCC/C=C/[C@H](CC(=O)N[C@H](C(C)C)C(=O)N2)OC(=O)[C@H](C(C)C)NC1=O` [Romidepsin], the cell viability stood at 0.0515. On to `CCN(CC)CCNc1ccc(C)c2sc3ccccc3c(=O)c12` [Lucanthone], for which the cell viability was determined as 0.956. Next, `COCC[n+]1c2c(n(Cc3cnccn3)c1C)C(=O)c1ccccc1C2=O`: 0.0796. With `COc1ccc(S(=O)(=O)Nc2ccccc2C=Cc2ccncc2)cc1`, the cell viability worked out at 0.238.

Regarding `C[C@@H]1O[C@@H](O[C@@H]2[C@@H](O)[C@H](OCCc3ccc(O)c(O)c3)O[C@H](CO)[C@H]2OC(=O)/C=C/c2ccc(O)c(O)c2)[C@H](O)[C@H](O)[C@H]1O` [Verbascoside], the cell viability turned out to be 1.03. Take `CN(C(=O)CNC(=O)/C=C/c1cccc(Cl)c1)C1CCS(=O)(=O)CC1`: the cell viability is 0.834. In the case of `O=C(CNc1ccc2ccccc2c1)N/N=C/c1cc(Br)c(O)c(Br)c1O` it was 1.05. As for `COC(=O)C1=CO[C@@H](O[C@@H]2O[C@H](CO)[C@@H](O)[C@H](O)[C@H]2O)[C@H]2[C@@H]1[C@H](O)C[C@]2(C)OC(C)=O` [8-O-Acetylshanzhiside methyl ester], the cell viability worked out at 0.898.

For `OCC1(O)COc2cc(O)ccc2-c2cc(O)c(O)cc2C1` (stereo not given) [Protosappanin B], the cell viability was 1.04. Next, `O=c1cc(-c2ccc(O)c(-c3c(O)cc(O)c4c(=O)cc(-c5ccc(O)cc5)oc34)c2)oc2cc(O)cc(O)c12` [Amentoflavone]: 1.08. In the case of `C[C@H]1O[C@@H](O[C@H]2CC[C@@]3(C)[C@@H](CC[C@]4(C)[C@@H]3C=C[C@]35OC[C@@]6(CCC(C)(C)C[C@H]63)[C@@H](O)C[C@]54C)[C@]2(C)CO)[C@H](O)[C@@H](O[C@@H]2O[C@H](CO)[C@@H](O)[C@H](O)[C@H]2O)[C@H]1O` [Saikosaponin A] it was 1.11. In the case of `C/C1=C/CC[C@H](C)C(=O)C[C@@H](C(C)C)C(=O)C1` [Curdione] it was 1.07. For the compound `O=C1c2c(O)ccc(O)c2C(=O)c2c(NCCNCCO)ccc(NCCNCCO)c21` [Mitoxantrone], the cell viability amounted to 0.132. Next, `O=C1c2cccc(O)c2C(=O)c2c(O)cccc21` [Antrapurol]: 1.06. Next, `NCCNc1ccc(NCCN)c2c1C(=O)c1ccncc1C2=O` [Pixantrone dimaleate]: 0.405; `COc1ccc(S(=O)(=O)N[C@@H](CNc2nc(C)nc(N3CCC(c4ccc5c(n4)NCCC5)CC3)c2C)C(=O)O)cc1`: 0.705; `COc1ccc2c(c1)C(c1ccc(F)cc1)=C(CN1CCCC1)CO2`: 1.1.

As to `COc1cc2ncnc(Nc3ccc(O)cc3)c2cc1OC`, the cell viability was found to be 1.02.

For `CO[C@H]1C(=O)[C@]2(C)[C@@H](OC)C[C@H]3OC[C@@]3(OC(C)=O)[C@H]2[C@H](OC(=O)c2ccccc2)[C@]2(O)C[C@H](OC(=O)[C@H](O)[C@@H](NC(=O)OC(C)(C)C)c3ccccc3)C(C)=C1C2(C)C` [Cabazitaxel], the cell viability came to 0.2. In the case of `CC(=O)O[C@@]12CO[C@@H]1C[C@H](O)[C@@]1(C)C(=O)[C@H](O)C3=C(C)[C@@H](OC(=O)[C@H](O)[C@@H](NC(=O)OC(C)(C)C)c4ccccc4)C[C@@](O)([C@@H](OC(=O)c4ccccc4)[C@H]21)C3(C)C` [Docetaxel trihydrate] it was 0.154.

Consider `CC(=O)O[C@@]12CO[C@@H]1C[C@H](O)[C@@]1(C)C(=O)[C@H](O)C3=C(C)[C@@H](OC(=O)[C@H](O)[C@@H](NC(=O)OC(C)(C)C)c4ccccc4)C[C@@](O)([C@@H](OC(=O)c4ccccc4)[C@H]21)C3(C)C` [Docetaxel], for which the cell viability was 0.118. In the case of `CC(=O)O[C@H]1C(=O)[C@@]2(C)[C@H]([C@H](OC(=O)c3ccccc3)[C@]3(O)C[C@H](OC(=O)[C@H](O)[C@@H](NC(=O)c4ccccc4)c4ccccc4)C(C)=C1C3(C)C)[C@]1(OC(C)=O)CO[C@@H]1C[C@@H]2O` [Paclitaxel] it was 0.128; in that of `CC(C)NCC(O)COc1ccc(COCCOC(C)C)cc1` (racemic) [(±)-Bisoprolol hemifumarate], 1.14; in that of `CC(C)(O)[C@H]1CC[C@H](Nc2ccc3ncc(-c4cccc(C(F)(F)F)c4)n3n2)CC1`, 0.928.

On to `COc1cc2c(c(OC)c1OC)-c1c(cc(OC)c(OC)c1OC)CC(C)C(C)C2` (stereo not given) [Schizandrin A], for which the cell viability was 1.11. For the compound `CC(C)c1c(-c2ccccc2)nc2c(C#N)c[nH]n2c1=O`, the cell viability came out at 1.1. Next, `COC(=O)C[C@](O)(CCCC(C)(C)O)C(=O)O[C@@H]1C(OC)=C[C@]23CCCN2CCc2cc4c(cc2[C@H]13)OCO4` [Homoharringtonine]: 0.162.

`COc1c2c(cc3oc(CO[C@@H]4O[C@H](CO)[C@@H](O)[C@H](O)[C@H]4O)cc(=O)c13)O[C@H](C(C)(C)O)C2` [Cimifugin beta-D-glucopyranoside]: the cell viability worked out at 1.09. For the compound `C=C[C@H]1[C@H](O[C@@H]2O[C@H](CO)[C@@H](O)[C@H](O)[C@H]2O)OC=C2C(=O)OCC[C@]21O` [Swertiamarin], the cell viability came to 1.11. For `CCCCCCCCCCCCCCCC(=O)O` [Palmitic acid], the cell viability was 1.02.

Consider `O=C1O[C@H]2[C@@H]3OC(=O)c4cc(O)c(O)c(O)c4-c4c(cc(O)c(O)c4O)C(=O)OC[C@H]2O[C@@H](OC(=O)c2cc(O)c(O)c(O)c2)[C@@H]3OC(=O)c2cc(O)c(O)c3c2[C@@H]2C1=CC(=O)[C@](O)(O3)C2(O)O` [Geraniin], for which the cell viability is 0.981.

Turning to `COc1cc(N2CCC(N3CCN(C)CC3)CC2)ccc1Nc1ncc(Cl)c(-c2c[nH]c3ccccc23)n1`, the cell viability was found to be 0.358. In the case of `COc1cc(C(C)C)c(Oc2cnc(N)nc2N)cc1I` it was 1.16.

As for `C/C(=C\c1csc(C)n1)[C@@H]1C[C@@H]2O[C@]2(C)CCC[C@H](C)[C@H](O)[C@@H](C)C(=O)C(C)(C)[C@@H](O)CC(=O)N1` [Ixabepilone], the cell viability was 0.119. Take `C[C@H](CCC(=O)NCC(=O)O)[C@H]1CC[C@H]2[C@@H]3[C@H](O)C[C@@H]4C[C@H](O)CC[C@]4(C)[C@H]3CC[C@]12C` [Glycochenodeoxycholic Acid]: the cell viability is 1.02. In the case of `CC(=O)OC(C)C(C)C(=O)OCC12C3CC(C)(C)[C@H](O[C@@H]1C[C@]1(C)C3=CCC3C4(C)CCC(O[C@@H]5O[C@H](C(=O)O)[C@@H](O[C@H]6O[C@H](CO)[C@@H](O)[C@H](O)[C@H]6O)[C@H](O)[C@H]5O[C@@H]5OC[C@@H](O)[C@H](O)[C@H]5O)[C@](C)(CO)C4CCC31C)C2O` (stereo not given in full) [Sodium Aescinate] it was 1.1; in that of `O=S(=O)(CCC(F)=C(F)F)c1ncc(Cl)s1` [Fluensulfone], 1.07.
